# Data from PubChem BioAssay.
# Activity calls are given as the source filed them.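 The calls were made as follows: active = RAM network inhibition above 8.4% in each of two replicates, 3 SD over the compound average; inconclusive = above 8.4% inhibition in only one replicate; inactive = 8.4% inhibition or less in each replicate.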
# Assay: RAM signaling pathway blockade in yeast – S. cerevisiae, Pdr1DBD-CYC8 efflux-inhibited sensitized strain, primary screen (AID 1298);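 also: 0% = DMSO untreated cells without growth and 100% = 10 µM 1-NA-PP1 full growth; higher means more yeast growth rescued from 5-FOA killing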
# Details: S. cerevisiae cbk1-as DSE1-URA3 strain, 5-FOA growth OD615, 2 d; at 50 µM; stronger effect = higher value
row,Structure (SMILES),RAM network inhibition
1,CCN(c1ccccc1)c1cc(C)nc2nc(C)nn12,4.74% (inactive)
2,Cc1sc(NC(=O)CCCC(=O)O)c(C#N)c1C,3.31% (inactive)
3,CCOc1ccc2nc(N3CCC(C(=O)Nc4nnc(CC)s4)CC3)sc2c1,6.98% (inactive)
4,O=C(CN1C(=O)C2C3C=CC(C3)C2C1=O)Nc1ccc2nccnc2c1 (stereo not given),0.31% (inactive)
5,Cn1nc(CC(=O)NC2CCCCCC2)c2ccccc2c1=O,1.38% (inactive)
6,O=C(C1CCN(S(=O)(=O)c2cccc3cccnc23)CC1)N1CCCC1,0.06% (inactive)
7,COc1ccc(CNc2oc(C)nc2C#N)cc1,6.09% (inactive)
8,CCOc1ccc2nc(N3CCC(C(=O)N4CCN(c5ccccn5)CC4)CC3)sc2c1,2.36% (inactive)
9,CC(=NCc1cccnc1)C1=C(O)c2ccccc2C1=O,-0.3% (inactive)
10,CC1CSc2nnc(CCc3ccccc3)n21 (stereo not given),-0.11% (inactive)
11,Nn1c(SC/C=C/c2ccccc2)nnc1-c1ccccn1,-2.02% (inactive)
12,Cc1cc(-c2nnc(-c3cc4ccccc4oc3=O)o2)c(C)n1-c1ccccc1,3.21% (inactive)
13,COc1ccc(NS(=O)(=O)c2ccc(NS(=O)(=O)c3ccc(C)cc3)cc2)nn1,4.16% (inactive)
14,CCC(C)C1C(C#N)=C(N)Oc2n[nH]c(-c3ccccc3)c21 (stereo not given),5.9% (inactive)
15,Cc1c(NC2=C(Cl)C(=O)N(c3ccccc3)C2=O)c(=O)n(-c2ccccc2)n1C,3.28% (inactive)
16,COc1ccc(C2C(C(=O)NCCN3CCOCC3)c3ccccc3C(=O)N2C)cc1OC (stereo not given),3.26% (inactive)
17,CN1C(=O)CS(=O)c2ccc(C(=O)NC3CC3)cc21 (stereo not given),-1.59% (inactive)
18,COc1ccc(CN2CCN(c3ncccn3)CC2)c(OC)c1,6.9% (inactive)
19,Cc1ccc(CSc2nc3c(c(=O)[nH]c(=O)n3C)n2CCC(C)C)cc1,7.58% (inactive)
20,COC(=O)C1C(=O)CC(C)(O)C(C(=O)OC)C1c1ccc2c(c1)OCO2 (stereo not given),0.48% (inactive)

row,Structure (SMILES),RAM network inhibition
1,Cn1c(NC(=O)c2ccc(Cl)cc2Cl)cc(=O)n(C)c1=O,-0.2% (inactive)
2,CCCCC1CCC(c2nc(-c3cccnc3)no2)CC1 (stereo not given),-1.92% (inactive)
3,CCc1nnc(NC(=O)CSc2nnc(Cc3cccn3C)n2C)s1,1.19% (inactive)
4,COc1ccc(-c2noc(-c3cccc(OC)c3OC)n2)cc1OC,2.97% (inactive)
5,CCCc1cc(C(=O)N2CCN(C(c3ccccc3)c3ccccc3)CC2)no1,5.99% (inactive)
6,CCN(CC)CCCNC(=O)c1cc(-c2ccc(O)cc2)on1,1.77% (inactive)
7,COc1ccccc1-n1c(SC)nc(O)cc1=O,4.2% (inactive)
8,CSC1=NCCN1C(=O)c1ccc(Br)o1,7.19% (inactive)
9,CCNC(=O)c1c(N)sc2c1CCCCC2,4.23% (inactive)
10,COc1cc(OC)c(NC(=O)c2ccc(Br)o2)cc1Cl,10.5% (inactive)
11,COc1ccc(OC)c(NC(=O)NC2(C(F)(F)F)Oc3ccccc3O2)c1,4.64% (inactive)
12,O=C(Nc1cnc2ccccc2c1)c1ccncc1,1.19% (inactive)
13,Cc1ccc(-c2nn(-c3ccccc3)cc2C(=O)N2CCOCC2)cc1,12.4% (inactive)
14,CCN(CC)CCNC(=O)Cn1nc(Cc2cccnc2)c2ccccc2c1=O,1.23% (inactive)
15,CC(=O)c1ccc(OCC(O)CN2CCC(C)CC2)cc1 (stereo not given),-2.94% (inactive)
16,COC(=O)c1cccnc1-n1c(=O)c2cccnc2n(Cc2cccc(OC)c2)c1=O,-1.41% (inactive)
17,Cc1cc(NS(=O)(=O)c2ccc(NC(=O)Nc3ccccc3)cc2)no1,1.02% (inactive)
18,CSCC[C@@H](C(=O)O)N1Cc2ccccc2C1=O,-0.16% (inactive)
19,CCC(NC(=O)c1ccccc1NC(=O)c1ccco1)C(=O)NC1CCCCC1 (stereo not given),2.08% (inactive)
20,CC(C)N(Cc1ccccc1)C(=O)c1cnc2n(c1=O)CCS2,1.59% (inactive)
